Here are results for 7 compounds from PubChem BioAssay (NCATS).

Assay [1] concerns the target Lysosomal acid glucosylceramidase (Homo sapiens) (UniProt P04062). Kind of assay: Glucocerebrosidase-p2 (AID 348; in the data active = potency below about 10 µM; note: potency is the fitted concentration of half-maximal effect). Particulars: purified GBA, blue fluorogenic substrate, 40 min. The procedure, abridged: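 Compounds titrated from 0.6 nM upwards against 0.2 nM enzyme in pH 5.9 citric acid/KH2PO4, taurocholate, tween-20; blue fluorogenic substrate 80 uM, 40 min room temperature, stopped and read Ex 365/Em 440 for AC50.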

The nature of assay [2]: AP1 Signaling Pathway (AID 357).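 Note: ME-180 reporter cells stimulated with EGF at its EC50 level; % is set by controls: 0 for no effect and ±100 for the full control effect.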 Particulars: ME-180 AP-1-bla reporter, EGF-induced, beta-lactamase ratio, 5 h; at 7.69 µM (top of the series) unless noted. The procedure, abridged: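 Titration-series screen for positive or negative modulators of EC50 EGF-induced signaling in ME-180 cells carrying an AP-1-driven beta-lactamase reporter. After 5 hours at 37 degrees Celsius, CCF4 460nm/530nm emission ratio gave %Activity; AC50 values derived.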

Assay [3] deals with Cytochrome P450 1A2 (Homo sapiens) (UniProt P05177). The experiment in a line: p450-cyp1a2 (AID 410; calls by dose curve; note: potency is the fitted concentration of half-maximal effect). The note with it: recombinant CYP1A2, luciferin-ME demethylation, luminescence; series mostly up to 57 µM. The procedure, abridged:
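Luminescent readout of luciferin formed from Luciferin-ME by human CYP1A2; data normalized against complete inhibition by 57 uM furafylline. Enzyme 20nM, substrate 100uM at Km, 100mM KPO4 buffer, 60 min reaction at room temperature.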

Assay [4] is described as follows: Stat Signaling Pathway (AID 446).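 Note: ME-180 cervical cancer cells given 40 pM IL-6 alongside compound; SIE-controlled beta-lactamase reporter measured as 460/530 nm FRET emission ratio; % is set by controls: 0 for no effect and ±100 for the full control effect.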 Particulars: ME-180 SIE beta-lactamase reporter, IL-6 stimulated, 5 h; at 7.69 µM (top of the series) unless noted. The procedure, abridged:
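Reporter line: ME-180 cervical carcinoma, SIE-beta-lactamase. Treatment: compound with 40 pM IL-6, 5 hrs, 37 C, in low-serum OPTI-MEM with 10 mM HEPES pH 7.3. Detection: 460/530 nm fluorescence.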

The target in assay [5] is Glucocorticoid receptor (Homo sapiens) (UniProt P04150). The experiment in a line: GR-EFC Redistribution (AID 451; calls by dose curve; note: potency is the fitted concentration of half-maximal effect). Particulars: CHO-K1 GR-EFC translocation, beta-gal luminescence, 2 h. The procedure, abridged: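 CHO-K1 cells expressing nuclear EA and GR-ED fragments of b-gal; compounds titrated up to 46 uM final, 2 h at 37 C. GR nuclear translocation read as complemented b-gal luminescence after 1 h RT detection.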
Chain of Glucocorticoid receptor (Homo sapiens) (P04150 whole entry, looked up, the tested form may be a part): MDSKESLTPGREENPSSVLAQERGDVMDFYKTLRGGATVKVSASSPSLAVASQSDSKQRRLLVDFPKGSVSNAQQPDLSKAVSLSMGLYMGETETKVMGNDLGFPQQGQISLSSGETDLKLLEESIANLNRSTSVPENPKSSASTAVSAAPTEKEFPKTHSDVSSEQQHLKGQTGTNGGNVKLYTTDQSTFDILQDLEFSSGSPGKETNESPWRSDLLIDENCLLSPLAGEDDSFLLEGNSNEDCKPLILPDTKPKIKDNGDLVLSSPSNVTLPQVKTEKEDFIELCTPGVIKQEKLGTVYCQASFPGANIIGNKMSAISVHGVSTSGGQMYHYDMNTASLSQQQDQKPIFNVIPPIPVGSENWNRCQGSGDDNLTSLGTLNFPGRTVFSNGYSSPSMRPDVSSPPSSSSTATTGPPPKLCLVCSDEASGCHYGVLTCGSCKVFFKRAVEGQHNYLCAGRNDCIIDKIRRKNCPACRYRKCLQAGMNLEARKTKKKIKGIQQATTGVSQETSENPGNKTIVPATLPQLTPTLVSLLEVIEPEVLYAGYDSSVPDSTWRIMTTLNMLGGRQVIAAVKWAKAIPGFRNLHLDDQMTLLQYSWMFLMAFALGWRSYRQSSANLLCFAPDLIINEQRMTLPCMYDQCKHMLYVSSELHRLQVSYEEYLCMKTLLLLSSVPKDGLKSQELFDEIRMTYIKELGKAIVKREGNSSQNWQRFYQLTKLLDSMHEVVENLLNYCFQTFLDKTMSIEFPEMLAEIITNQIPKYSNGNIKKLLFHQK

In assay [6] the target is Mitogen-activated protein kinase 10 (Mus musculus) (UniProt Q61831). Kind of assay: JNK3 AlphaScreen Assay (AID 530).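 Note: kinase came from lysate of stimulated human HepG2 cells; signal reports phosphorylation of biotinylated GST-cJun 1-79 at Ser73 with 10 µM ATP; % is set by controls: 0 for no effect and ±100 for the full control effect.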 The note with it: JNK3 lysate, c-Jun phosphorylation; series mostly up to 57.1 µM. The procedure, abridged:
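Pre-activated (IL-1β/TNFα) JNK3 in HepG2 lysates phosphorylates biotin-GST-cJun(1-79), 10 uM ATP; anti-phospho-cJun(Ser73) AlphaScreen read at room temperature, pH 7.6 Tris buffer. Compounds pre-incubated 15 min as titrations.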
For orientation: Bead proximity is the source of the signal in Alpha formats.

In assay [7] the target is 3',5'-cyclic-AMP phosphodiesterase 4B (Homo sapiens) (UniProt Q07343). The experiment in a line: qHTS Assay for Inhibitors of PDE-IV (AID 607; active = well fitted activation curve with a large enough effect in the main read-out, with a control signal flat, not every such curve was filed as active; note: % of control where 0% means no effect). Particulars: HEK293 ACTOne CNG channel cells, membrane potential fluorescence; series mostly up to 22.9 µM. The procedure, abridged: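 Cell-based read-out of cAMP via a modified cyclic nucleotide-gated channel and membrane potential dye (535/590 nm) in HEK293 cells expressing PDE4 endogenously. Compounds tested up to 22.9 uM final; 100 uM RO 20-1724 reference.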
Chain of 3',5'-cyclic-AMP phosphodiesterase 4B (Homo sapiens) (Q07343 whole entry, looked up): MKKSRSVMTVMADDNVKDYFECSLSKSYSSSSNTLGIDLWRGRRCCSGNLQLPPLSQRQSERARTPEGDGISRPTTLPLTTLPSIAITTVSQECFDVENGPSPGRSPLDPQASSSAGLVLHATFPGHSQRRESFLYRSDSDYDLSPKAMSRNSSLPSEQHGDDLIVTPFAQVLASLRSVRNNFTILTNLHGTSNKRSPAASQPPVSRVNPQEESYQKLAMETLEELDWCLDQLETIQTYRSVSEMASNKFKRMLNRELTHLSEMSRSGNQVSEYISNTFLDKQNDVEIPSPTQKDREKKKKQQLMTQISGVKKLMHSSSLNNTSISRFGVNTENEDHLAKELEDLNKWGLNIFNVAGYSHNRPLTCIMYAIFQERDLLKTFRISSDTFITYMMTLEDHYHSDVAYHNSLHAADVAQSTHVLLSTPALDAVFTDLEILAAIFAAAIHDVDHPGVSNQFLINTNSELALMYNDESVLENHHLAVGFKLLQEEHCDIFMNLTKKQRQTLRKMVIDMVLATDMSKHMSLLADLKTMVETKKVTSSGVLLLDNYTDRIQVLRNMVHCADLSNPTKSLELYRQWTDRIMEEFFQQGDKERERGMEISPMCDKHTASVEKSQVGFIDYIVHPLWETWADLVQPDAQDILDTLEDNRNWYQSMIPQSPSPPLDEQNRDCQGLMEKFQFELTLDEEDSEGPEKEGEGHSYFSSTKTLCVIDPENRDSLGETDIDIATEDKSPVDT
A general note: qHTS replaces the single test concentration by a dilution series.

Assay [8] in a line: qHTS Assay for Lipid Storage Modulators (AID 1519; calls by dose curve; note: potency is the fitted concentration of half-maximal effect). Particulars: Drosophila S3 cells, BODIPY lipid droplet/cell ratio, laser cytometry, cells loaded with oleic acid; for activity change, negative = inhibition: at 57.5 µM (top of the series). The procedure, abridged:
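Cells seeded at 5,000 per well were treated with compounds over a concentration series and loaded with oleic acid (400 uM, as added). Lipid droplet fluorescence (488 nm excitation, 500-530 nm channel) was read by laser-scanning cytometry and normalized to 20 uM Triacsin C.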

For assay [9], the target named is Glucocorticoid receptor (Homo sapiens) (UniProt P04150). Kind of assay: GR-GFP Redistribution (AID 450;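 active = compounds whose dose series gives a full or clear partial fitted curve of increased nuclear translocation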; note: potency is the fitted concentration of half-maximal effect). Particulars: U2OS GR-GFP nuclear translocation, laser cytometry, 2 h.
Assay [10] addresses Cytochrome P450 3A4 (Homo sapiens) (UniProt P08684). Kind of assay: qHTS Assay for Inhibitors and Substrates of Cytochrome P450 3A4 (AID 884; active = well fitted curve in the direction sought with a large enough effect; an effect the other way counts as inactive or inconclusive; note: potency is the fitted concentration of half-maximal effect; nearly all actives have a fitted effect of over 50% in size). Particulars: recombinant CYP3A4, Luciferin-PPXE luminescence; series mostly up to 57.1 µM. The procedure, abridged:
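20 nM human CYP3A4 with 25 uM Luciferin-PPXE (at KM) in 200 mM KPO4, preincubated 10 min with compound; NADPH regeneration started a 60 min RT reaction. Luciferin detected by luminescence, normalized to 57 uM ketoconazole as full inhibition.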

The target is the same in assay [11]. The experiment in a line: qHTS Assay for Activators of Cytochrome P450 3A4 (AID 885; active = well fitted curve in the direction sought with a large enough effect; an effect the other way counts as inactive or inconclusive; note: nearly all actives have a fitted effect of over 65% in size). The note with it: recombinant CYP3A4, Luciferin-PPXE luminescence, 60 min; series mostly up to 57.1 µM. The procedure, abridged:
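Signal was normalized against complete inhibition by 57 uM ketoconazole. The reaction used 20nM CYP3A4 with 25uM Luciferin-PPXE, 10-min compound preincubation and a 60-min NADPH-supported step at RT.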

Assay [12] concerns the target Cytochrome P450 2C19 (Homo sapiens) (UniProt P33261). The experiment in a line: qHTS Assay for Inhibitors and Substrates of Cytochrome P450 2C19 (AID 899; active = well fitted curve in the direction sought with a large enough effect; an effect the other way counts as inactive or inconclusive; note: nearly all actives have a fitted effect of over 60% in size; note: potency is the fitted concentration of half-maximal effect). The note with it: recombinant CYP2C19, luciferin-H EGE luminescence; series mostly up to 57.1 µM. The procedure, abridged:
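Signal comes from luciferase acting on luciferin released by CYP2C19-mediated hydroxylation of Luciferin-H EGE, 10uM (KM). Assay mix: 5nM enzyme, 50mM KPO4; 60 min at 37C with NADPH regeneration. Data normalized against 57uM ketoconazole.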

Assay [13] can be described thus: qHTS Assay for Identification of Small Molecule Agonists for Hypoxia Response Element Signaling Pathway (AID 914; active = well fitted activation curve with a large enough effect in the signal ratio, with a control signal flat, not every such curve was filed as active; the % refers to the signal ratio; note: % of control where 0% means no effect). Particulars: ME-180 (cervical carcinoma) HRE-bla reporter, beta-lactamase ratio, CoCl2, 17 h; activation: stronger effect = higher value. The procedure, abridged: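 Read-out: CCF4 FRET ratio of 460nm to 530nm emission (excitation 405nm) after 2.5 hours at room temperature, taken from HRE-bla ME-180 cells that had been exposed to compound and EC50 CoCl2 for 17 hours.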

Assay [14] is described as follows: Confirmation and Secondary Assay for Modulators of Hemoglobin Beta Chain Splicing at IVS2 705 locus (AID 930; active = well fitted curve in the direction sought with a large enough effect; an effect the other way counts as inactive or inconclusive;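 note: HeLa cells stably expressing the EGFP-705 splicing reporter; GFP fluorescence per well restored by corrected splicing of the IVS2-705 intron in EGFP; % of control where 0% means no effect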). The note with it: HeLa EGFP-705 splicing reporter, GFP fluorescence, 48 h; series mostly up to 38.3 µM. The procedure, abridged: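 HeLa EGFP-705 reporter; 500 cells/well, o/n 37C 5% CO2; cpd 2 d; 488 ex/500-520 em laser scan; total peak GFP intensity/well. Ref: 500 nM […] antisense PNA.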

The target of assay [15] is Ubiquitin carboxyl-terminal hydrolase 1 (Homo sapiens) (UniProt O94782). The experiment in a line: Inhibitors of USP1/UAF1: Pilot qHTS (AID 504865; active = well fitted curve in the direction sought with a large enough effect; an effect the other way counts as inactive or inconclusive; note: potency is the fitted concentration of half-maximal effect; nearly all actives have a fitted effect of over 35% in size). Particulars: purified USP1/UAF1, Ub-rhodamine cleavage fluorescence; series mostly up to 54.9 µM. The procedure, abridged:
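Deubiquitinase activity followed as kinetic rhodamine fluorescence release from 150 nM Ub-Rho. 1 nM USP1/UAF1 with compound, after 15 min room-temperature preincubation, in HEPES pH 7.8 buffer containing TCEP, EDTA, BSA and Tween-20.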

Assay [16] can be described thus: NFAT Signaling Pathway (AID 444).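 Note: carbachol stimulus at about its EC50 of 1 µM final; % is set by controls: 0 for no effect and ±100 for the full control effect.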 Particulars: Jurkat NFAT-bla M1, carbachol, beta-lactamase ratio, 5 h; at 7.69 µM (top of the series) unless noted. The procedure, abridged: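 Jurkat cells with NFAT-driven β-lactamase reporter and co-expressed M1 receptor, stimulated with carbachol (final 1 uM, ~EC50), compound titration, 5 h at 37 °C. CCF4 loaded 1 h at RT; 460/530 nm ratio gave %activity and AC50.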

The target of assay [17] is Cytochrome P450 2D6 (Homo sapiens) (UniProt P10635). The experiment in a line: qHTS Assay for Inhibitors and Substrates of Cytochrome P450 2D6 (AID 891; active = well fitted curve in the direction sought with a large enough effect; an effect the other way counts as inactive or inconclusive; note: nearly all actives have a fitted effect of over 60% in size; note: potency is the fitted concentration of half-maximal effect). The note with it: recombinant CYP2D6, luciferin-ME EGE luminescence; series mostly up to 57.1 µM. The procedure, abridged: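 Human CYP2D6 (5 nM) with 30 uM Luciferin-ME EGE (at Km) in 100 mM KPO4, compound preincubated 10 min, then NADPH regeneration system for 60 min at room temperature. Luciferin read by luminescence; normalized to 1.43 uM quinidine.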
Chain of Cytochrome P450 2D6 (Homo sapiens) (P10635 whole entry, looked up): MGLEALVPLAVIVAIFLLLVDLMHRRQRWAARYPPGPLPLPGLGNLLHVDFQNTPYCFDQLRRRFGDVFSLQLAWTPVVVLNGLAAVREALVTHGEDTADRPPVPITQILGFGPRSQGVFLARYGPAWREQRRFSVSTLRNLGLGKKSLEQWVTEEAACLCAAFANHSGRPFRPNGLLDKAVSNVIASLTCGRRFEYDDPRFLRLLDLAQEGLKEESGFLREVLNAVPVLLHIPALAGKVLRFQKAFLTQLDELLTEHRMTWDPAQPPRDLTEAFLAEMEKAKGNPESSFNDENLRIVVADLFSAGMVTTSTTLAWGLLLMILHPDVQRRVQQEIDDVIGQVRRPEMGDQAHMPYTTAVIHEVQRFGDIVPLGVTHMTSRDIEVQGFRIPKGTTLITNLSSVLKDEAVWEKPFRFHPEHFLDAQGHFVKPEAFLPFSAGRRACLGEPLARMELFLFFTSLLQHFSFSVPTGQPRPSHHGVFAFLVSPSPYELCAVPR

Assay [18] in a line: Confirmation and Secondary Assay for Modulators of Hemoglobin Beta Chain Splicing at IVS2 654 locus (AID 910; active = well fitted curve in the direction sought with a large enough effect; an effect the other way counts as inactive or inconclusive;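 note: HeLa cells stably carrying EGFP split by mutant beta-globin IVS2-654 intron; % of control where 0% means no effect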). The note with it: HeLa EGFP-654 splicing reporter, GFP fluorescence, 48 h; series mostly up to 38.3 µM. The procedure, abridged:
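HeLa cells stably expressing EGFP interrupted by β-globin IVS2-654 intron, seeded overnight in Opti-MEM/2% FCS, then treated 2 days at 37 °C. Restored splicing read as total peak GFP intensity per well by laser scanning cytometry (488 nm excitation, 500–520 nm emission); 500 nM antisense PNA as control.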

The mark [19] stands for this setting: measured here: cell count channel max response.
Where [20] appears, read: measured here: lipid channel max response.

Records with an inconclusive call do not appear. Calls of active or inactive are those of the source. Unless noted, calls come from the whole dose curve; as a rule, active = well fitted curve in either direction with a large enough effect (not every such curve was filed as active); inconclusive = small, poorly fitted or top-dose-only effect, or another doubt; inactive = flat fitted curve, though single readings scatter.

Chain of Cytochrome P450 3A4 (Homo sapiens) (P08684 whole entry, looked up): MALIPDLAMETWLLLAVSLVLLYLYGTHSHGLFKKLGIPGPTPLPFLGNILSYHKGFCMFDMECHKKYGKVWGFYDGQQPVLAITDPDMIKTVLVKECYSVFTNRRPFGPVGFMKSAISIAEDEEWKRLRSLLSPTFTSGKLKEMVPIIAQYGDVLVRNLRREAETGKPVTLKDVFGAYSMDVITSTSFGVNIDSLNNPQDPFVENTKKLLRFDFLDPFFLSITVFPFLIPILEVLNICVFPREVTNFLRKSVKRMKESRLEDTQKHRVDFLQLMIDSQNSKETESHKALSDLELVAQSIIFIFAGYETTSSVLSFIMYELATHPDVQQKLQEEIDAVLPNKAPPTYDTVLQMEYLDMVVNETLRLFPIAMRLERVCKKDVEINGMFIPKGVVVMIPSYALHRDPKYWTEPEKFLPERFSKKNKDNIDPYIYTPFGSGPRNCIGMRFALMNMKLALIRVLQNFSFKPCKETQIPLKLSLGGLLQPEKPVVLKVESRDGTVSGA
Chain of Cytochrome P450 1A2 (Homo sapiens) (P05177 whole entry, looked up): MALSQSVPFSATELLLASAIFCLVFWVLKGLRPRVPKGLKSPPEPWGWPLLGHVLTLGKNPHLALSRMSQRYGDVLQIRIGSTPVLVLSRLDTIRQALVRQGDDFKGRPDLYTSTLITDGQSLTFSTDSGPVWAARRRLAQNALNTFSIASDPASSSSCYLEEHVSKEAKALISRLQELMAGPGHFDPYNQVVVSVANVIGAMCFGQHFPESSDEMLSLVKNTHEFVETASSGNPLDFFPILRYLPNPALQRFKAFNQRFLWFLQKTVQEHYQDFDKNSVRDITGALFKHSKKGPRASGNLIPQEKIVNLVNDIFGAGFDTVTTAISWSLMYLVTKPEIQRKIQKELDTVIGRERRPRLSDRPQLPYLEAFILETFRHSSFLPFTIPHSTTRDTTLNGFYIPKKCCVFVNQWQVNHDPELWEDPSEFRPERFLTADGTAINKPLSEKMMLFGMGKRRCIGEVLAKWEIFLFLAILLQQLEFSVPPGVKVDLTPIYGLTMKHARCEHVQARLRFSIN
Chain of Lysosomal acid glucosylceramidase (Homo sapiens) (P04062 whole entry, looked up): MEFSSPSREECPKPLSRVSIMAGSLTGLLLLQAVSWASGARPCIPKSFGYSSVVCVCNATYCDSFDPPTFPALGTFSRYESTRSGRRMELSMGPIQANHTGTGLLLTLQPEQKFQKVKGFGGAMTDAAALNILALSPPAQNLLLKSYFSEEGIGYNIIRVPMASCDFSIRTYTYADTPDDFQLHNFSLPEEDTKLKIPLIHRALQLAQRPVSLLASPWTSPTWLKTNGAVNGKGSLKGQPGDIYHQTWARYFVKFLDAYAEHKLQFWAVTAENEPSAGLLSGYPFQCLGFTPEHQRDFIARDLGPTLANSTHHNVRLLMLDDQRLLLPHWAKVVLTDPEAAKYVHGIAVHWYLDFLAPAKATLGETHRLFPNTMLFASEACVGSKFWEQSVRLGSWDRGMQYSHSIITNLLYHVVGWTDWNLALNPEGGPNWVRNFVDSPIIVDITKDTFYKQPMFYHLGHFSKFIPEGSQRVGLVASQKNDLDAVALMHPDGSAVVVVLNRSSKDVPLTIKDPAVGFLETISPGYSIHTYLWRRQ
Chain of Cytochrome P450 2C19 (Homo sapiens) (P33261 whole entry, looked up): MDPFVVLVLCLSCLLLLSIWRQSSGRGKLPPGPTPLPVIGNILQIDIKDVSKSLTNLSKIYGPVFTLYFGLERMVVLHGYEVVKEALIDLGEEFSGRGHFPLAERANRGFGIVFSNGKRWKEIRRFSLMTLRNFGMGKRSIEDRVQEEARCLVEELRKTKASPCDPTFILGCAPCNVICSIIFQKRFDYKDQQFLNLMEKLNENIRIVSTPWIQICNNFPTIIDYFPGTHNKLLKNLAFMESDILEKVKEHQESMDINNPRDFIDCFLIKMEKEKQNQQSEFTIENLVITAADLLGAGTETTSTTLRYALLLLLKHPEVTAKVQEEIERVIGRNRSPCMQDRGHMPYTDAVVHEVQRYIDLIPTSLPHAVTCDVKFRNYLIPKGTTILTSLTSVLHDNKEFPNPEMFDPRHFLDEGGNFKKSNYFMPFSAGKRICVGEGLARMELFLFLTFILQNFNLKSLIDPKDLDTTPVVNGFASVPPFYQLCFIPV
Chain of Ubiquitin carboxyl-terminal hydrolase 1 (Homo sapiens) (O94782 whole entry, looked up): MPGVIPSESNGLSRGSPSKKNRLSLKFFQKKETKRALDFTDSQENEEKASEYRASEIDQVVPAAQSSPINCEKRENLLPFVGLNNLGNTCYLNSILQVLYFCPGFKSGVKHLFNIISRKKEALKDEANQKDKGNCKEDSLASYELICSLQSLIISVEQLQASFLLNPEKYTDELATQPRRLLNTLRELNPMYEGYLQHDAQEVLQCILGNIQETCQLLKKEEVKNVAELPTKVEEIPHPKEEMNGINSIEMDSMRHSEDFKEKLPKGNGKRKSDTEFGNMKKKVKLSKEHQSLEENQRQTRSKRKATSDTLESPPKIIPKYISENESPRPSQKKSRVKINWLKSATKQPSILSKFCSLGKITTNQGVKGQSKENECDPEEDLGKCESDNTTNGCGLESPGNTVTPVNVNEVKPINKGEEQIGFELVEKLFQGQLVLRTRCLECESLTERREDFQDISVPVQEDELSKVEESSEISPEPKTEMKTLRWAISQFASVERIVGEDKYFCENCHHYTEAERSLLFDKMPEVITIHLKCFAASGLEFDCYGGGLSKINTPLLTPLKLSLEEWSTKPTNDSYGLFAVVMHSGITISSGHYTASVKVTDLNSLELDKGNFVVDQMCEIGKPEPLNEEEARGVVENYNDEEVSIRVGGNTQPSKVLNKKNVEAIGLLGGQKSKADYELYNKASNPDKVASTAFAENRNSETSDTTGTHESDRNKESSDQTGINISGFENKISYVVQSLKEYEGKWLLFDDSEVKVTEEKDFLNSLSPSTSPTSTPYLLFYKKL

On to `O=C(c1cc(C(F)(F)F)cc(C(F)(F)F)c1)N1CCC2(CC1)CN(Cc1ccccc1)C2`, for which the Potency in [1] was > 11.4 µM (inactive); in [5], > 46 µM (inactive). Besides, the activity change, negative = inhibition is -4.34% (inactive) in [2] and 1.87% (inactive) in assay [8]. The Potency entry in assay [3], in [6] and in assay [7] was “inactive” in each case. Besides, the activity, negative = inhibition in assay [4] is 9.42% (inactive). The max response was found to be 22.2% in assay [8] (setting [19]) and 24.8% in [8] (setting [20]).
In the case of `c1ccc2c(Nc3ccncc3)nc(-c3ccc4c(c3)OCO4)nc2c1`, the Potency in assay [1] is 2.47 µM (active); in [3], 1.26 µM (active); in assay [9], > 46 µM (inactive); in assay [5] it was > 46 µM (inactive); in [10] it was 0.501 µM (active); in assay [12], 3.98 µM (active). In addition, in assay [15], the Potency was 39.8 µM (active). Further, the activity change, negative = inhibition is 4.72% (inactive) in assay [2] and -19.5% (inactive) in [8]. The activity, negative = inhibition in [4] is -10.5% (inactive). Moreover, the Potency result in assay [6] and in [11] was “inactive” in each case. Also, the activation in assay [13] is -1.29% (inactive). For the same compound, the outcome in [14] was inactive. Besides, the figures for the max response in [8] (setting [19]) and in [8] (setting [20]) were 5.68% and -11.9%, respectively.
On to `Cc1noc(C)c1C(=O)N1CCC[C@@]2(CCN(Cc3cc(C(F)(F)F)cc(C(F)(F)F)c3)C2)C1`, for which the Potency was > 11.4 µM (inactive) in assay [1] and > 46 µM (inactive) in assay [5]. The activity change, negative = inhibition is 1.15% (inactive) in [2], 14.8% (inactive) in [16] and 4.37% (inactive) in assay [8]. Besides, the Potency entry in [3], in [6], in assay [7], in assay [11] and in assay [12] was “inactive” throughout. The activity, negative = inhibition in assay [4] was 1.36% (inactive). For the same compound, the max response came out at 12.5% in [8] (setting [19]) and 19.6% in [8] (setting [20]).
For `N#Cc1ccc(CN2CCC3(CC2)CCN(S(=O)(=O)c2ccccc2)CC3)cc1`, the Potency is > 11.4 µM (inactive) in assay [1] and > 46 µM (inactive) in [5]. The activity change, negative = inhibition in assay [2] was -18.1% (inactive); in [8], -0.545% (inactive). Moreover, the Potency result in [3], in [6], in [7] and in [11] was “inactive” in each case. Also, in assay [4], the activity, negative = inhibition is 1.33% (inactive). The max response in assay [8] (setting [19]) amounted to 11.7%; in [8] (setting [20]), 10.8%.
Turning to `FC(F)(F)c1cc(CN2CC[C@@]3(CCCNC3)C2)cc(C(F)(F)F)c1`, the results for the Potency in [1] and in assay [5] were > 11.4 µM (inactive) and > 46 µM (inactive), respectively. Further, the activity change, negative = inhibition in assay [2] was 7.88% (inactive); in assay [8] it was 1.16% (inactive). Further, the Potency result in assay [3], in [6], in [7], in [11], in assay [17] and in [12] was “inactive” each time. Besides, in [4], the activity, negative = inhibition is 4.03% (inactive). The max response in [8] (setting [19]) is 8.55%; in assay [8] (setting [20]), 10.6%.
As to `CS(=O)(=O)N1CCC[C@@]2(CCN(C(c3ccccc3)c3ccccc3)C2)C1`, the Potency is > 11.4 µM (inactive) in assay [1]; 25.1 µM (active) in assay [3]; > 46 µM (inactive) in [5]; 3.98 µM (active) in [17]; 7.94 µM (active) in assay [8]. In addition, the activity change, negative = inhibition in assay [2] was 5.41% (inactive); in [16], -7.94% (inactive). Besides, the activity, negative = inhibition in assay [4] was 1.66% (inactive). The Potency result in [6], in [7] and in [11] was “inactive” throughout. The max response in assay [8] (setting [19]) is -26.7%; in assay [8] (setting [20]), -82.6%.
`COc1ccccc1-c1nccc(NCc2cccc(C)c2)n1`: the Potency was > 11.4 µM (inactive) in [1]; 0.631 µM (active) in assay [3]; > 46 µM (inactive) in assay [5]; 6.31 µM (active) in [10]; 1.58 µM (active) in assay [17]; 22.4 µM (active) in assay [15]. In addition, the activity change, negative = inhibition was -2.08% (inactive) in [2], -5.48% (inactive) in [16] and -4.4% (inactive) in [8]. For the same compound, the Potency entry in [6], in assay [11] and in assay [18] was “inactive” in each case. Besides, the result in [14] was inactive. Besides, the max response was -19.8% in assay [8] (setting [19]) and -23.8% in [8] (setting [20]).
